Measurements taken from PubChem BioAssay AID463173 (ICCB-Longwood Screening Facility, Harvard Medical School, 2010).
About 1,700 (3.3%) of roughly 52,000 compounds were called active. The sample holds actives, similar compounds and a random draw of the others, so the mix is not that of the screen. Unmarked numbers belong to inactive results. No stated cut-off is given here; in the data, active means survival mostly below about 52% (no sharp cut-off); inactive means mostly above about 56%.

What follows are molecules tested on Wild type (assay: growth inhibition of S. aureus wild type versus tarO mutant, primary screen, teichoic acid synthesis inhibitors, RN4220, OD600 (AID 463173)). Settings: S. aureus RN4220 wild type/DeltatarO growth, OD600, 18 h, stronger effect = lower value, screened at 18.75 µg/mL (by protocol).

Row | Compound | survival
1 | CCc1cccc(NC(=O)CNS(=O)(=O)c2ccc3nc(C)sc3c2)c1 | 72%
2 | Cc1c(Cl)cccc1-c1ccc(C(=O)Nc2ccc3oc(-c4cccnc4)nc3c2)o1 | 79%
3 | Cc1c(Cl)cccc1-c1ccc(C(=O)Nc2ccc(F)cc2)o1 | -1% (active)
4 | CC1CCN(c2oc(-c3cccs3)nc2S(=O)(=O)c2ccc(Cl)cc2)CC1 | -8% (active)
5 | COc1ccc(S(=O)(=O)N2CCC(n3c(C)nc4cccnc43)CC2)cc1Cl | 131%
6 | Cc1ccc(Cc2nc3ccccc3nc2SCC(=O)N2CCC(C)CC2)cc1 | 77%
7 | O=C(CSc1nccn1Cc1ccc(Cl)cc1)Nc1nc2ccccc2s1 | 0% (active)
8 | O=S(=O)(c1ccc(Nc2ccc(-c3ccccc3)nn2)cc1)N1CCCC1 | 104%
9 | O=C(NCc1nc2ccccc2n1Cc1ccccc1Cl)c1ccccc1 | 90%
10 | CC(C)(C)OC(=O)N1CCC(c2c(C(=O)NC3CCN(Cc4ccccc4)CC3)cnn2-c2ccc(F)cc2F)CC1 | -4% (active)
11 | CC1CCN(C(=O)c2c(NC(=O)c3ccccc3Cl)sc3c2CCC(C(C)(C)C)C3)CC1 (configuration not stated) | 2% (active)
12 | CCCN(C(=O)CCc1nc(-c2ccc(C)cc2)no1)c1ccc(OCC)cc1 | 0% (active)
13 | CC(C)c1ccc(NC(=O)c2ccc3oc(=O)c(S(=O)(=O)c4ccc(F)cc4)cc3c2)cc1 | 70%
14 | CN(Cc1ccco1)C(=O)c1ccc2c(c1)N(Cc1ccccc1F)C(=O)c1ccccc1S2 | 115%
15 | Cc1sc(-n2cccc2)c(C(C)NC(=O)Nc2ccccc2Cl)c1C (configuration not stated) | 77%
16 | CC(=O)c1cccc(-n2c(=O)c3c4c(sc3n(Cc3ccccc3Cl)c2=O)CN(C(C)=O)CC4)c1 | 88%
17 | Cc1ccn2c(Nc3ccc(F)cc3)c(-c3ccccn3)nc2c1 | 79%
18 | CCN(C(=O)CSc1nc2ccccc2n1CC(=O)Nc1ccc(F)cc1F)c1ccccc1 | 73%
19 | O=C(Nc1c(Cl)cccc1Cl)c1cc(-c2cccc(O)c2)on1 | 5% (active)
20 | Cc1ccc2[nH]c(=O)c3cc(C(=O)N(CCCOC(C)C)Cc4ccco4)sc3c2c1 | 71%
21 | O=C(CSc1nc2c([nH]c3ccccc32)c(=O)n1-c1ccccc1)NCc1ccc(F)cc1 | 87%
22 | Cc1ccsc1CCN1C(=O)N(c2ccc(F)cc2)C(=O)C1CC(=O)Nc1ccccc1 (configuration not stated) | 72%
23 | Cc1oc2ccc(O)c(CN3CCN(C)CC3)c2c1C(=O)Nc1cccc(C(F)(F)F)c1 | 92%

Row | Compound | survival
24 | CCCCNC(=O)c1sc2ncccc2c1-n1cccc1 | 47%
25 | Cc1ccc(CNC(=O)C2CCCN(Cc3nc(-c4cccc(C)c4)oc3C)C2)cc1 (configuration not stated) | 4% (active)
26 | COc1cccc(C(=O)Nc2ccccc2-c2nc3ccccc3s2)c1 | 42%
27 | COCCn1c(SCC(=O)c2c[nH]c3ccccc23)nc2cc(C(=O)NCC(C)C)ccc2c1=O | 73%
28 | O=C(CN1C(=O)CSC1=O)NC1CCCCC1 | 104%
29 | O=C(CCS(=O)(=O)c1ccc(Br)cc1)Nc1ccc(F)cc1F | 53%
30 | Clc1ccc(C(c2ccccc2)c2c[nH]c3ccccc23)s1 (configuration not stated) | 4% (active)
31 | CCOC(=O)c1cnc2c(CC)cccc2c1NCCO | 116%
32 | Cc1cc(C)cc(OCC(=O)Nc2nc(-c3ccc(F)cc3)ns2)c1 | 89%
33 | CCn1c(=O)c2sccc2n2c(CCCC(=O)N3CCN(c4ccc(OC)cc4)CC3)nnc12 | 96%
34 | CCCSc1nnc2n(-c3cccc(C)c3)c(=O)c3c4c(sc3n12)CCCC4 | 2% (active)
35 | CCOC(=O)Cn1c(=O)n(CC2CCCO2)c2nc(-c3ccc(C(C)C)cc3)nc(C(N)=O)c21 (configuration not stated) | 1% (active)
36 | COc1ccc(N2CCN(C(=O)Cc3c(C(=O)O)c(C)cn3C)CC2)cc1 | 14% (active)
37 | Cc1ccc(S(=O)(=O)CC(=O)N2CCN(c3nc4c(F)cccc4s3)CC2)cc1 | -6% (active)
38 | Cc1cccc(C(=O)Nc2nnc(S(=O)(=O)N(C)Cc3ccccc3)s2)c1 | 29%
39 | CCCCN1C(=O)C(O)(CC(=O)c2ccc(C(C)(C)C)cc2)c2ccccc21 (configuration not stated) | 3% (active)
40 | Cc1ccc(CNC(=O)Cn2ncc3c([nH]c4ccc(C)cc43)c2=O)cc1 | 79%
41 | CCSC(=C(C#N)C#N)c1cc2c([nH]1)CCCC2 | 116%
42 | Cc1ccc2oc(C(=O)Nc3nc(-c4ccc(F)cc4)ns3)c(C)c2c1 | 87%
43 | COc1ccc(C2C=C(c3ccccc3)Nc3nc(NS(=O)(=O)c4ccccc4)nn32)cc1 (configuration not stated) | 29%
44 | O=C(NCc1ccco1)c1ccc(COCC(F)(F)C(F)F)cc1 | 98%
45 | CC1=C(C(=O)Nc2ccccc2)C(c2ccccc2Cl)n2ncc(C(=O)Nc3cccc(C)c3)c2N1 (configuration not stated) | 72%
46 | CCC(=O)N1c2ccccc2CC1C(=O)NCCCN1CCN(c2ccc(OC)cc2)CC1 (configuration not stated) | 88%

Row | Compound | survival
47 | COc1ccc(C)cc1NC(=O)Cn1c(=O)cc(C)c2c(C)nn(C)c21 | 68%
48 | CCn1cc(C(=O)NCc2ccc(C)cc2)c(=O)c2cc(S(=O)(=O)N3CCC(C)CC3)ccc21 | 128%
49 | CCOc1ccc(C(=O)c2cnc3ccc(Cl)cc3c2S(=O)(=O)c2ccc(C)cc2)cc1 | 86%
50 | COCCCNC(=O)C1CCN(Cc2cc3ccccc3n2Cc2ccccc2C)CC1 | 78%
51 | Cc1ccc(C(=O)Nc2c(C)nc3ccccn3c2=O)cc1C | 69%
52 | CC(=O)c1cc2c(cc1N/C(=N/S(=O)(=O)c1ccc(C)cc1)c1ccc(F)cc1)OCO2 | 82%
53 | Cn1c(SCC(=O)c2ccc(F)cc2)nnc1-c1ccccc1Br | 74%
54 | COc1ccc(C(=O)N2CCC(C(=O)Nc3ccc(Cl)cc3)CC2)cc1 | 122%
55 | Cc1ccc(Cn2ccc(NC(=O)c3cc(-c4ccc(Cl)c(Cl)c4)on3)n2)cc1 | 74%
56 | COc1cc2c(=O)c(C(=O)c3ccc(C)c(C)c3)cn(Cc3ccccc3F)c2cc1OC | 127%
57 | Oc1c(C(c2ccccc2Cl)N2CCCC2)sc2nc(-c3ccco3)nn12 (configuration not stated) | 82%
58 | CCC(=O)N1CCc2cc(S(=O)(=O)NC(CC(C)C)C(=O)Nc3ccc(CC)cc3)ccc21 (configuration not stated) | 84%
59 | Cc1ccc(CCNC(=O)C2CCCN(Cc3nc(-c4cccc(Cl)c4)oc3C)C2)cc1 (configuration not stated) | 9% (active)
60 | Cc1cc(C)cc(Nc2cc(C(=O)NCc3ccccc3)c3ccccc3n2)c1 | 139%
61 | CCOc1cc(C(=O)NCc2nc(-c3cccc(C)c3)no2)cc(OCC)c1OCC | 89%
62 | Cc1ccc(-c2nc3c(c(SCc4ccc(Br)cc4)n2)Cc2c(CO)cnc(C)c2O3)cc1 | 81%
63 | Cc1ccc(Cc2c(C)nc3c(-c4ccccc4)c(C)[nH]n3c2=O)cc1 | -11% (active)
64 | Cn1c(=O)c(=O)n(C)c2cc(NC(=O)c3cccc(F)c3)c(Cl)cc21 | 71%
65 | Cc1cccc(S(=O)(=O)c2cn(Cc3ccccc3)c3cc(N4CCCCC4C)c(F)cc3c2=O)c1 (configuration not stated) | 71%
66 | CCOc1ccc(NC(=O)Cn2cc(C(=O)c3ccc(C)c(C)c3)c(=O)c3cc(F)ccc32)cc1 | 89%
67 | CCOCCc1nnc(NC(=O)C(=O)c2cc(C)n(-c3ccc(C)cc3C)c2C)s1 | 85%
68 | COc1ccc2c(c1)c1c(c(=O)n(Cc3ccccc3)c(=O)n1CC(=O)Nc1c(C)cccc1C)n2C | 81%
69 | Cc1ccccc1NC(=O)c1ccc(NC(=O)N2CCSc3ncccc32)cc1 | -4% (active)

Row | Compound | survival
70 | CC(=O)Nc1c(C)nn(-c2ccccc2)c1N1CCC(C(=O)Nc2ccc(F)cc2Cl)CC1 | 60%
71 | O=C(CSCc1cccc(F)c1)NCc1ccccc1 | 85%
72 | COc1cccc(OCc2nc3ccccc3n2CCOc2cccc(C)c2)c1 | 73%
73 | COc1ccccc1N1CCN(CC(O)COc2ccc(C)cc2C(C)(C)C)CC1 (configuration not stated) | 2% (active)
74 | COc1cccc(C(=O)c2sc(Nc3ccc(C)cc3C)c(S(=O)(=O)c3ccccc3)c2N)c1 | 94%
75 | Cc1ccc(-n2c(SCc3ccccc3F)nc3[nH]ncc3c2=O)cc1Cl | 77%
76 | O=C(Nc1cc(-c2nc3cc(Cl)ccc3o2)ccc1Cl)c1cccs1 | 79%
77 | Cc1nc(CC(=O)Nc2ccc(C)c(C)c2)cs1 | 80%
78 | Cc1ccc2nc(NC(=O)CSc3nccn3Cc3ccccc3)sc2c1 | 10% (active)
79 | CCOC(=O)c1ccc(N2CCN(c3cccc(Cl)c3)CC2)c(NC(=O)Nc2ccc(Cl)cc2)c1 | 76%
80 | CCC(O)c1cc2c(cc1NC(=O)c1cccc(Br)c1)OCCO2 (configuration not stated) | 71%
81 | Cc1sc2nc(CN(CCc3ccccc3)C(=O)c3ccco3)[nH]c(=O)c2c1C | 100%
82 | O=C(COc1ccc(Cl)cc1)Nc1ccc(O)c(-c2nc3ccccc3s2)c1 | 69%
83 | O=C(CSc1nc2c([nH]c3ccccc32)c(=O)n1-c1ccccc1)N1CCc2ccccc21 | 73%
84 | Cc1ccc(F)cc1NC(=O)Cn1c(C)cc(C)c(C#N)c1=O | 131%
85 | Cc1ccc(-n2c(-c3ccc(Br)cc3)nc3c(cnn3-c3ccccc3)c2=O)cc1 | 66%
86 | Cc1ccc(-n2ncc(C(=O)NCc3ccccn3)c2C2CCN(C(=O)OC(C)(C)C)CC2)c(C)c1 | 45%
87 | Cc1ccccc1Cn1c(COc2ccc(Cl)cc2)nc2ccccc21 | 130%
88 | COc1ccc(-c2cc(C(F)(F)F)nc(SCC(=O)NCCc3ccc(OC)c(OC)c3)n2)cc1 | 70%
89 | CCOC(=O)c1cc2c(=O)n3ccccc3nc2n(Cc2ccco2)c1=NC(=O)c1ccccc1OC | 64%
90 | COc1cc(OC)c(NC(=O)CC(c2cccs2)N2Cc3ccccc3C2=O)cc1Cl (configuration not stated) | 101%
91 | Cc1ccc(NC(=O)C2(c3cccs3)CCOCC2)cc1Cl | 75%
92 | Cc1ccc(-c2nc(NC(=O)CSc3ccc4ccccc4n3)ns2)cc1 | 83%
